# Source: the supplement of paper PMC6992640
# ± gives the standard deviation of the averaged measurements.
# What was measured:
# Assay in all cases: cell viability (% of vehicle); higher = less cytotoxic
# Conditions in all cases: 10 µM; 72 h
# HCI01 = system: HCI01 (cells of a triple-negative basal-like breast cancer xenograft)
# HCI03 = system: HCI03 (cells of an ER-positive luminal breast cancer xenograft)
# HCI09 = system: HCI09 (cells of a triple-negative luminal androgen receptor type breast cancer xenograft)
# HCI11 = system: HCI11 (cells of an ER-positive luminal breast cancer xenograft)
# HCI13 = system: HCI13 (cells of an ER-positive luminal breast cancer xenograft)
# HCI16 = system: HCI16 (cells of a triple-negative basal-like breast cancer xenograft)
# UCD52 = system: UCD52 (cells of a triple-negative basal-like breast cancer xenograft)
# WHIM2 = system: WHIM2 (cells of a triple-negative basal-like breast cancer xenograft)
# WHIM30 = system: WHIM30 (cells of a triple-negative basal-like breast cancer xenograft)
# 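Note: PDX cells carrying CMV promoter-driven luciferase, viability read as total photon flux per second by IVIS imaging following D-luciferin, vehicle control 0.1% DMSO.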
SMILES,cell viability (HCI01),cell viability (HCI03),cell viability (HCI09),cell viability (HCI11),cell viability (HCI13),cell viability (HCI16),cell viability (UCD52),cell viability (WHIM2),cell viability (WHIM30)
CCC(=O)NCCC1CCc2ccc3c(c21)CCO3 (stereo unspecified) [Ramelteon],98.9 ± 7,113,94 ± 8.3,93,94 ± 20,81.6,80.6 ± 1.4,80.7 ± 9.9,103 ± 3.4
CCN(CC)CCOCCOC(=O)C(CC)(CC)c1ccccc1.O=C(O)CC(O)(CC(=O)O)C(=O)O [Oxeladin Citrate],111.1 ± 1.1,92.7,143 ± 73,99.4,98.7 ± 22,122,84.9 ± 4.5,82.4 ± 24,119 ± 21
Clc1ccc2c(c1)CCc1cccnc1C2=C1CCNCC1 [Desloratadine],164 ± 55,143,99.6 ± 1.5,77.5,128 ± 19,128,67.2 ± 9.1,69.5 ± 16,102 ± 7.8
OCCOc1ccc(C(=C(CCCl)c2ccccc2)c2ccccc2)cc1 [Ospemifene],117 ± 33,139,99.6 ± 30,106,91 ± 2.3,146,86.3 ± 1.5,78.5 ± 5.9,148 ± 10
NC(=O)N1c2ccccc2C=Cc2ccccc21 [Carbamazepine],107 ± 2.9,103,94.3 ± 32,106,91.8 ± 1.1,99.6,85.8 ± 4.4,75.2 ± 22,98.8 ± 4.5
CC1(c2nc3c(C(N)=O)cccc3[nH]2)CCCN1 (stereo unspecified) [ABT-888 (Veliparib)],109 ± 7.5,120,108 ± 5.2,100,86.9 ± 14,91.1,94.2 ± 2,101 ± 14,121 ± 4.2
CCOc1ccc(NC(C)=O)cc1 [Phenacetin],139 ± 6,136,96.9 ± 17,96.7,102 ± 3.9,122,82 ± 12,98.7 ± 10,94.4 ± 11
O=C(O)c1ccc2ccccc2c1O.OCc1cc(C(O)CNCCCCCCOCCCCc2ccccc2)ccc1O (stereo unspecified) [Salmeterol xinafoate],86 ± 1.1,92.5,57.3 ± 8,75.2,88.6 ± 9.6,76.1,62.1 ± 0.9,66.7 ± 13,107 ± 20
CNC(=O)CN(CCN(CCN(CC(=O)[O-])CC(=O)NC)CC(=O)[O-])CC(=O)[O-].O.[Gd+3] [Gadodiamide],99.5 ± 27,111,99 ± 15,90.1,83.6 ± 8.9,112,104 ± 7.4,92.5 ± 29,94.5 ± 5.2
Nc1ccn(C2CCC(CO)O2)c(=O)n1 (stereo unspecified) [Zalcitabine],90.1 ± 3.1,124,102 ± 5.5,93.5,91.99 ± 0.76,128,104 ± 10,85.08 ± 0.32,176 ± 35
CC(C)=CCCC(C)=CCCC(C)=CCSc1ccccc1C(=O)O [Salirasib],69.5 ± 50,112,95.6 ± 7.4,97.9,84.5 ± 4.3,103,95.5 ± 4.6,39.5 ± 1.3,120 ± 15
Cl.NC(CO)C(=O)NNCc1ccc(O)c(O)c1O (stereo unspecified) [Benserazide HCl],95.9 ± 1.5,69.1,83.6 ± 6.1,44.9,79.2 ± 11,77.2,69.6 ± 8.5,96.3 ± 3.2,103 ± 4.4
Cc1nc(C(=O)NCC(=O)O)c(O)c2ccc(Oc3ccccc3)cc12,122 ± 2.7,189,88.7 ± 11,140,113 ± 4.4,88.2,107 ± 14,160 ± 8.2,116 ± 14
Cc1cc(C)cc(OCC2CNC(=O)O2)c1 (stereo unspecified) [Metaxalone],100 ± 16,155,108.2 ± 0.2,100,120 ± 9.4,137,105 ± 6.4,111 ± 4.7,102 ± 3
Cl.Clc1ccc2nsnc2c1NC1=NCCN1 [Tizanidine HCl],115 ± 7.6,125,95.5 ± 43,102,125 ± 25,100,84.3 ± 0.65,88.3 ± 14,117 ± 20
CC1(C)SC2C(NC(=O)C(N)c3ccccc3)C(=O)N2C1C(=O)[O-].[Na+] (stereo unspecified) [Ampicillin],101.47 ± 0.042,101,104 ± 9.8,84.6,86.7 ± 9.1,78.9,83.5 ± 3.9,77.9 ± 1.1,112 ± 20
CC(=O)Oc1cc(C(F)(F)F)ccc1C(=O)O [Triflusal],108 ± 22,129,97 ± 13,101,107 ± 1.9,98.4,76 ± 3.1,107 ± 17,85.4 ± 4.2
CC(C)NCC(O)COc1ccc(CCOCC2CC2)cc1.Cl (stereo unspecified) [Levobetaxolol HCl],125 ± 30,104,112 ± 18,105,145 ± 15,127,109 ± 18,96.8 ± 13,114 ± 14
CN(C)CCC(c1ccccc1)c1ccccn1.O=C(O)C=CC(=O)O (stereo unspecified) [Pheniramine Maleate],111 ± 10,123,108 ± 34,101,94.008 ± 0.0093,132,117 ± 27,97.8 ± 24,124 ± 14
